Hit rate of the full screen: of about 410,000 compounds, about 6,400 (1.6%) were called active. About 20% were inconclusive and are not listed. This is one part of a sample in which actives are shown more often than they occur. The call rests on the fitted dose curve; in most records, active means well fitted inhibition curve with a large enough effect; inconclusive means small, poorly fitted or top-dose-only effect; inactive means no such curve, though single readings can be large or run the other way.
What follows are compounds tested against Glucagon-like peptide 1 receptor (Homo sapiens) (UniProt P43220) (assay: qHTS of GLP-1 Receptor Inverse Agonists (Inhibition Mode)). Settings: HEK293 GLP-1R CRE-luciferase, luminescence, 24 h, GLP-1R form is constitutively active; series mostly up to 38.3 µM; activity change, negative = inhibition: at the top concentration.
Chain of Glucagon-like peptide 1 receptor (Homo sapiens) (P43220 whole entry, looked up): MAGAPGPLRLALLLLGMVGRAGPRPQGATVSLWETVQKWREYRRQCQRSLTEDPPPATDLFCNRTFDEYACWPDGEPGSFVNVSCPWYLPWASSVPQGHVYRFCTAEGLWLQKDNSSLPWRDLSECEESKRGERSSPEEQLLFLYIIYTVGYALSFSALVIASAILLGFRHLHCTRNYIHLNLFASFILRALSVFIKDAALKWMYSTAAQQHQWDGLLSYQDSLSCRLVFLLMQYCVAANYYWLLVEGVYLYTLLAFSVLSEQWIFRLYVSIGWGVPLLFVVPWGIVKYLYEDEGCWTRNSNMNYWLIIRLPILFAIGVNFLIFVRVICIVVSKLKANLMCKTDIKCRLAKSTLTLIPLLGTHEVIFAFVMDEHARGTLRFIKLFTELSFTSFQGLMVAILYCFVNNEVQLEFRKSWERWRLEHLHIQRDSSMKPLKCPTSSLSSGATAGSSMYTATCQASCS
Outline: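 HEK293 cells stably co-expressing constitutively active GLP-1R and a cAMP-responsive luciferase reporter were seeded in DMEM with 10% Nu serum, given compounds after 12 h, and incubated 24 h at 37 deg C. Luminescence was then read.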
Further: nearly all actives have a fitted effect of over 55% in size.
On the % scale 0 is the no-effect control and ±100 the full control effect; potency means the concentration at half of the fitted maximal effect.

SMILES	activity change, negative = inhibition	Potency
CCN1C(=O)[C@@H]2[C@@H](c3ccc(-c4ccc(OC)cc4)c(OC)c3)N3CCC[C@@]3(C(=O)OC)[C@@H]2C1=O	2.32% (inactive)	–
Cc1ccccc1S(=O)(=O)NC(=O)C1(C)CCN1C(=O)Cc1ccc(Cl)cc1Cl (centres undefined)	-6.45% (inactive)	–
CC1=C(C(=O)N2CCOCC2)CC(CC(=O)NCC2CCCCC2)C(=O)N1Cc1ccc(F)cc1 (centres undefined)	3.52% (inactive)	–
C=CCC[C@H](Cc1ccc(F)cc1)C(=O)OC[C@@H](NC(=O)[C@@H](CC=C)CC(=O)N[C@H](CO)Cc1ccccc1)C(C)(C)C	–	7.94 µM (active)
COc1ccc(NC(=O)N(C)C[C@@H]2OCc3cn(nn3)CCCC(=O)N([C@H](C)CO)C[C@H]2C)c(OC)c1	-5.31% (inactive)	–
CCOC(=O)N1CCN(C(=O)C[C@@H]2C[C@@]3(C(=O)OC)CC(C)(C)CC=C3N(Cc3ccco3)C2=O)CC1	-19.4% (inactive)	–
CC(C)CNC(=O)C1(C)CCCN1C(=O)CSc1ccccc1 (centres undefined)	-1.66% (inactive)	–
OC[C@@H]1CN(Cc2cccs2)C[C@H](n2cnc3c(NC4CCCC4)ncnc32)O1	6.84% (inactive)	–
CCOC(=O)C1CCc2nc3ccccc3c(=O)n21 (centres undefined)	1.08% (inactive)	–
C=CC[C@@H](CC(=O)N[C@H](CO)Cc1ccccc1)C(=O)N[C@H](C)COC(=O)[C@@H](CC=C)Cc1ccc(F)cc1	-24.5% (inactive)	–
O=C(C1CCN(S(=O)(=O)c2ccc(Br)s2)CC1)N1CCN(C2CCCCC2)CC1	–	10 µM (active)
COc1cccc(NC(=O)CN2CCN(c3nc(-c4cccc(OC)c4)cs3)CC2)c1	–	10 µM (active)
Cc1ccccc1NC(=O)CSc1nc2ccc(Nc3nc(N4CCOCC4)nc(N4CCOCC4)n3)cc2s1	-16.8% (inactive)	–
O=C(c1[nH]ncc1-c1ccc(Cl)cc1)C1CO1 (centres undefined)	–	11.2 µM (active)
CC(C)c1cc(C(=O)O)n[nH]1	0% (inactive)	–
CCN(CC(=O)Nc1cc(Cl)ccc1C)C(=O)Cn1c(=O)cnc2ccccc21	0.702% (inactive)	–
CC(C)(C)S(=O)N1Cc2cc(C(=O)NCCCN3CCOCC3)nc(-c3cccc(-c4cc5ccccc5o4)c3)c2[C@H]1CCO (some centres undefined)	4.49% (inactive)	–
Cc1ccc(C)c(OCC(=O)NNC(=O)C2CCC2)c1	-20.6% (inactive)	–
COc1ccc(C(=O)C(OP(=O)(OC)OC)c2ccccc2OC)cc1 (centres undefined)	5.29% (inactive)	–
Cc1cccc(C)c1N1CCN(S(=O)(=O)N2CCOCC2)CC1	-4.05% (inactive)	–
CN(C)CCCn1c(SCCN2C(=O)c3ccccc3C2=O)nc2ccccc2c1=O	0.122% (inactive)	–
Cc1ccccc1N1CCN(Cc2nc(Cc3ccccc3F)no2)CC1	–	11.2 µM (active)

SMILES	activity change, negative = inhibition	Potency
Cc1cc(Cl)ccc1NC(=O)Cc1ccc(NC(=O)N2CCCCc3ccccc32)cc1	1.66% (inactive)	–
CCOC(=O)C1C(C)C(C(C)(C)C)N(S(=O)(=O)c2ccc(C)cc2)C1c1ccccc1 (centres undefined)	8.24% (inactive)	–
COc1ccc(CNC2CCCCC2)cc1	9.28% (inactive)	–
COC(=O)[C@]12CCCCC=C1N(Cc1ccco1)C(=O)[C@H](CC(=O)NCC1CCCCC1)C2	-13% (inactive)	–
COc1ccccc1N1CCN(Cc2ccc(OC)c3ccccc23)CC1	0.582% (inactive)	–
Oc1ccc(Br)cc1/C=N/Nc1ccccn1	–	2.82 µM (active)
CC(=O)C[C@@H]1OC[C@H](C)N1S(=O)(=O)c1ccc(C)cc1	0.373% (inactive)	–
CC(C)c1ccc2c(c1)c(SC(C)(C)C)c(CC(C)(C)C(=O)O)n2Cc1ccc(Cl)cc1	–	2.82 µM (active)
CCc1nc2ccc(C(=O)NCCNC(C)=O)cn2c1N(CC)Cc1cccc(Br)c1	25.7% (inactive)	–
COC(=O)N/N=C/c1cn(CCCOc2ccc(C)cc2)c2ccccc12	–	8.91 µM (active)
O=C(N=C1SC2CS(=O)(=O)CC2N1Cc1ccccc1)c1ccccc1 (centres undefined)	0.0638% (inactive)	–
CC(C)N(C(=O)[C@H]1C[C@H](CC(=O)NCCC2=CCCCC2)C(=O)N2CCc3c([nH]c4cc(CCC(=O)N(C)C)ccc34)[C@]12C)C(C)C	-32.8% (inactive)	–
CCCCN(C)C(=O)C1CCN(Cc2ccccn2)CC1	-6.28% (inactive)	–
CS(=O)(=O)c1cccc(-c2ccc3nncn3c2)c1	18.5% (inactive)	–
O=C(C1CCCN(S(=O)(=O)c2ccc([N+](=O)[O-])cc2)C1)N1CCCCC1 (centres undefined)	5.83% (inactive)	–
CN(C)CCCN(C(=O)c1ccc(S(=O)(=O)N2CCCCCC2)cc1)c1nc2cc3c(cc2s1)OCCO3	–	11.2 µM (active)
CC1(C(=O)Nc2cccc3cccnc23)CCN1C(=O)CCC1CCCC1 (centres undefined)	-3.58% (inactive)	–
Cc1cc(Cl)ccc1OCCCC(=O)NCc1ccncc1	8.81% (inactive)	–
CC(C)c1nc2ccc(C(=O)O)cc2[nH]1	-1.32% (inactive)	–
Cc1ccc2nc(CNC(=O)c3ccccc3)[nH]c2c1	-8.76% (inactive)	–
COc1ccccc1NC(=S)NC(=O)C(C)C	0% (inactive)	–
Cc1ccc(-c2nc3c(Cl)cc(C(F)(F)F)cn3c2Cc2cccc(Cl)c2)cc1	8.32% (inactive)	–

SMILES	activity change, negative = inhibition	Potency
COc1ccccc1C(=O)NC(=S)NC12CC3CC(CC(C3)C1)C2	-32.2% (inactive)	–
COc1ccc(C(=O)NCC2CCCO2)cc1S(=O)(=O)NCc1ccc(Cl)cc1 (centres undefined)	-4.08% (inactive)	–
COc1cccc(-c2cc(NC(C)=O)c3ncc(-c4cccc(C(C)=O)c4)n3c2)c1	-16.5% (inactive)	–
Cn1c(S(=O)(=O)O)nc2ccccc21	10.8% (inactive)	–
CSC(=S)N/N=C/c1c[nH]c2ccccc12	–	3.16 µM (active)
O=C(CCNS(=O)(=O)c1ccc(Br)cc1)NCC1CCCO1 (centres undefined)	0.853% (inactive)	–
Cn1c(=O)c2cc(NC(=O)NCCc3cccs3)ccc2n1Cc1cccc(C(F)(F)F)c1	-22.3% (inactive)	–
CCOc1cccc(/C=C/c2ccc3ccccc3n2)c1OC(C)=O	–	10 µM (active)
C[C@H]1CN([C@@H](C)CO)C(=O)CCCn2cc(nn2)CO[C@@H]1CN(C)S(=O)(=O)c1ccc(-c2ccccc2)cc1	34% (inactive)	–
Cc1ccc(-n2ncc3c2CCCC3NC(=O)c2cnccn2)cc1C (centres undefined)	8.53% (inactive)	–
COC(=O)C[C@@H]1C=C[C@@H](NC(=O)c2cccnc2)[C@@H](CO)O1	-5.33% (inactive)	–
Nc1ncnc2c1ncn2[C@@H]1O[C@H](C(=O)NCC(F)(F)F)[C@@H](O)[C@H]1O	25.4% (inactive)	–
CCc1nc2c(OCc3ccc(F)c(F)c3)cccn2c1N(C)C(=O)c1ccco1	-6.92% (inactive)	–
O=C(NCCCN1CCN(c2ccc(F)cc2)CC1)Nc1ccc([N+](=O)[O-])cc1	–	11.2 µM (active)
CCOC(=O)c1[nH]ncc1CN1CCCC(C(=O)c2ccc(OC)cc2C)C1 (centres undefined)	-2.62% (inactive)	–
CCN1C(=O)[C@@H]2[C@@H]3CN(S(=O)(=O)c4ccccc4C)[C@@H](c4ccc(Cl)cc4)[C@@H]3C(=O)C[C@@H]2C1=O	-3.42% (inactive)	–
Cc1ccc([N+](=O)[O-])cc1S(=O)(=O)N1CCCN(C)CC1	-5.16% (inactive)	–
COc1ccc(C2=Nc3ccccc3NC(=O)C2N(C(=O)c2cc3ccccc3[nH]2)c2ccccc2)cc1 (centres undefined)	-2.32% (inactive)	–
O=C(NCc1ccncc1)NC12CC3CC(CC(C3)C1)C2	-8.91% (inactive)	–
O=C(NCc1ccc2c(c1)CCN2C(=O)c1ccccc1)Nc1cc(F)ccc1F	–	10 µM (active)

— PubChem BioAssay AID624417 (National Center for Advancing Translational Sciences (NCATS), 2012)
